The assay is described as follows: CHOP2 Reporter Counterscreen Assay for Inhibitors of Ubiquitin-specific Protease USP2a.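 Further: activated enterokinase alone at 50 pM in a cell-free format rather than USP2a or CHOP2; nearly all actives have a fitted effect of over 55% in size.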 The gist of the method: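 Cell-free counterscreen with pre-activated enterokinase alone (50 pM final) in 20mM Tris-HCl pH 8.0, 2mM CaCl2, 2mM beta-mercaptoethanol, 0.05% CHAPS; compound preincubation 30 min RT, reporter substrate 25nM final, fluorescence read after 10 min (Ex 485/Em 531).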

From PubChem BioAssay AID493169 (National Center for Advancing Translational Sciences (NCATS), 2011) come the findings set out here.

Results filed as inconclusive are left out. A call without a number means that no potency is given here. Activity calls are given as the source filed them. The call rests on the fitted dose curve; in most records, active means well fitted inhibition curve with a large enough effect; inconclusive means small, poorly fitted or top-dose-only effect; inactive means flat fitted curve, though single readings scatter.
Potency means the concentration at half of the fitted maximal effect.

With `O=C(Nc1ccc(N2CCCC2)cc1)c1cccc(-c2cc3ccccc3oc2=O)c1`, the Potency result was “inactive”. In the case of `CC(C)CC(=O)NC(=S)Nc1nc(-c2ccc(Cl)cc2)cs1`, the Potency result is “inactive”. In the case of `COc1cc(C)c(S(=O)(=O)NCc2ccc3c(c2)OCO3)cc1C` it was “inactive”. Regarding `C=CC#CC[N+]1(CC#Cc2ccccc2)CCOCC1`, the Potency is 2.24 µM (active). Take `O=C(NN1C(=O)/C(=C/C=C/c2ccco2)SC1=S)c1ccncc1`: the Potency is 2.51 µM (active). In the case of `O=C1S/C(=C\C=C\c2ccco2)C(=O)N1c1ccc(O)cc1` it was 10 µM (active); in that of `O=C(Nc1ncccc1Cl)c1cccc(F)c1`, “inactive”. Turning to `Cc1cc(C)c2c(N=CN(C)C)c(C(=O)N3CCN(c4ncccn4)CC3)sc2n1`, the Potency entry was “inactive”.

Turning to `C[C@H](CO)N1C[C@H](C)[C@@H](CN(C)S(=O)(=O)c2cn(C)cn2)Oc2ccc(NC(=O)Cn3cnnn3)cc2C1=O`, the Potency result was “inactive”. `O=C(CN1CCOCC1)Nc1ccc(C2CCCCC2)cc1`: the Potency entry is “inactive”. The same measure for `Cn1c(=O)c2c(nc(CN3CCN(C(=O)c4ccco4)CC3)n2CCCc2ccccc2)n(C)c1=O`: “inactive”; for `Cc1nc2ccccc2c2oc(C(=O)NCCN3CCN(C)CC3)cc12`: “inactive”; for `CN=c1scc(-c2ccccc2F)n1/N=C/c1ccc(O)c(O)c1O`: 10 µM (active). The same measure for `Cc1ccc(Nc2cc(C)nc(NCc3ccccc3)n2)cc1`: “inactive”; for `NC1=NC(=O)/C(=C/c2cccc(-c3ccc(S(N)(=O)=O)cc3)c2)S1`: “inactive”; for `CCOC(=O)c1[nH]c2ccc(OC)cc2c1NC(=O)CCN1CCCC(C)C1` (stereo not given): “inactive”. In the case of `COc1cc(/C=C(/C(=O)c2cccs2)c2nc3ccccc3[nH]2)ccc1O` it was “inactive”; in that of `COc1ccc(-c2nc(Cn3c(SCc4ccc(F)cc4)nc4ccncc43)c(C)o2)cc1OC`, “inactive”. For `CCOC(=O)COc1ccccc1/C=N/O`, the Potency entry was “inactive”. In the case of `Cc1ccc(C(=O)N/C(=C/c2cccs2)C(=O)NCc2ccco2)cc1` it was “inactive”. In the case of `CCN1C(=O)C(NC(C)=O)c2cc(OC)ccc21` (stereo not given) it was “inactive”. In the case of `Cc1ccc([C@@H]2CC=C(C(=O)O)[C@H](c3cccc(Cl)c3)N2S(=O)(=O)c2ccc(C)cc2)cc1` it was “inactive”.

As to `Cn1nnnc1Sc1ncnc2scc(-c3ccc4c(c3)OCO4)c12`, the Potency result was “inactive”. The same measure for `Cn1c(=O)[nH]c(=O)c2c1nc(NCc1ccccc1)n2CCCc1ccccc1`: “inactive”. In the case of `O=C1OC[C@@H]2CCCN2C(=O)[C@@H](CC(=O)N(CCO)Cc2ccccc2)C/C=C\C[C@@H]1Cc1ccc(F)cc1` it was “inactive”. In the case of `CCC(C)c1ccc(O)c(N)c1` (stereo not given) it was “inactive”; in that of `Cc1ccccc1[C@@H]1C(C#N)=C(N)S[C@H]1C(=O)c1ccccc1`, “inactive”. Take `COc1ccc(S(=O)(=O)N(C)CC(=O)Nc2cccc(C(C)=O)c2)cc1Cl`: the Potency result was “inactive”. In the case of `O=C(/C=N/O)NCc1cccnc1` it was “inactive”. The same measure for `Cc1c(NC(=O)C2CCCN2S(=O)(=O)c2ccc(Cl)cc2)c(=O)n(-c2ccccc2)n1C` (stereo not given): “inactive”; for `COc1ccc(S(=O)(=O)NCCSCc2ccco2)cc1OC`: 10 µM (active); for `CCOC(=O)c1c(C)c(C(=O)O)n(C)c1C`: “inactive”.

For the compound `CCOC(=O)N1CCC(NC(=O)c2ccc(OC)c(CN3CC(=O)N4CCCC4C3=O)c2)CC1` (stereo not given), the Potency result was “inactive”. With `CCOC(=O)N1CCN(C(=O)c2cc3c(ccc4ccccc43)oc2=O)CC1`, the Potency entry is “inactive”.

As to `Cc1ccc(C(C(=O)NC2CCCC2)N2CCc3ccccc32)cc1` (stereo not given), the Potency result is “inactive”.
